Source: PubChem BioAssay (National Center for Advancing Translational Sciences (NCATS))
Only some compounds are listed: those with a hit (about 19% of all), similar ones and a draw of the others.
TGFb SMAD3 inh – blocks TGF-b signaling | HepG2 CAGA-GFP TGF-b/SMAD3 reporter, GFP fluorescence, 18 h; TGF-beta stimulated, 500 pg/mL final | hit rate 1.2% among 410,000 | AID 588855 | Potency, µM (titrated, usually from 46.1 µM), inactives show at the highest dose activity, negative = inhibition, actives largely listed as inhibitors; also: potency is read from the fitted curve at half-maximal effect; % is scaled to controls: 0 for no effect and ±100 for the full control effect; nearly all actives have a fitted effect of over 65% in size
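Inhibition was scored as loss of TGF-beta-induced (500 pg/mL final, 18 hours, 37 degrees C) GFP in HEPG2 cells carrying a CAGA-GFP reporter, in DMEM with 1% FBS. Well GFP was summed per cell; Activity was normalised to unstimulated and stimulated DMSO wells, then concentration-response fitting.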
DT40 TDP1 no CPT – qHTS for Inhibitors of human tyrosyl-DNA phosphodiesterase 1 (TDP1): qHTS in cells in absence of CPT. DT40 Tdp1-/- hTDP1 cells, no CPT, ATP luminescence, 48 h. Potency, µM (doses to about 46.2 µM), without a hit: top-dose activity change, negative = growth inhibition, actives largely listed as inhibitors. hit rate 15% among 420,000; also: potency is read from the fitted curve at half-maximal effect; % is scaled to controls: 0 for no effect and ±100 for the full control effect; nearly all actives have a fitted effect of over 55% in size
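Chicken DT40 Tdp1-/- cells stably complemented with human TDP1 were seeded at 400 cells/well with DMSO in place of 20 nM camptothecin. After compound pinning, cells grew at least 48 hr at 37 °C; viability read by CellTiter-Glo luminescence.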
TDP1 inh – inhibitors of human tyrosyl-DNA phosphodiesterase TDP1. recombinant TDP1, AlphaScreen DNA substrate cleavage. Potency, µM (titrated, usually from 130 µM), for the others: at the top dose activity change, negative = inhibition, most hits filed as inhibitors. Q9NUW8. hit rate 0.28% among 350,000; also: potency is read from the fitted curve at half-maximal effect; % is scaled to controls: 0 for no effect and ±100 for the full control effect; nearly all actives have a fitted effect of over 40% in size
Target sequence (Q9NUW8 whole entry, looked up): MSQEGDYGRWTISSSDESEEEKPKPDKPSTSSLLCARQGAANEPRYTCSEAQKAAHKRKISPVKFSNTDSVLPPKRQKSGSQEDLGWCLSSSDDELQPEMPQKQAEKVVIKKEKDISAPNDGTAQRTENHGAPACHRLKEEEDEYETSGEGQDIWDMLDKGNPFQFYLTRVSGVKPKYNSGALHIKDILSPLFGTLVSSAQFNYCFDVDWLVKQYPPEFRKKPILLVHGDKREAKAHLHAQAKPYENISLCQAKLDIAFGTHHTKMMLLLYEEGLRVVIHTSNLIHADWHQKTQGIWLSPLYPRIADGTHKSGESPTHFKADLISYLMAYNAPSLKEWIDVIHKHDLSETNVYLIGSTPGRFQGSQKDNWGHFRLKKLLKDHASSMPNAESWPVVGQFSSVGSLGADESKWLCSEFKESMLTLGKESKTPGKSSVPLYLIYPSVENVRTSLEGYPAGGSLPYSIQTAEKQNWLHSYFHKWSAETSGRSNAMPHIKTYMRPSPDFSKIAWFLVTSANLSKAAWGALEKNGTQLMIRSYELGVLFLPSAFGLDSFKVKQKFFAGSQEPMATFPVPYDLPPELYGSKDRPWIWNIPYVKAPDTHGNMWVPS
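Recombinant E. coli-expressed Tdp1 (1 nM) preincubated with compound 15 min at RT, then 5'-biotin/3'-phosphotyrosine-FITC DNA substrate (15 nM) added for 5 min. AlphaScreen beads (10 ug/ml) added, 10 min RT; tyrosine-FITC cleavage read as signal loss.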
DT40 TDP1 CPT – DT40-hTDP1 cell growth loss with CPT. chicken DT40 Tdp1-/-;hTDP1 cells + 20 nM CPT, ATP luminescence, 48 h. Potency, µM (top dose mostly 46.2 µM), inactives show at the top dose activity change, negative = growth inhibition, hits mostly inhibitors. hit rate 12% among 420,000. AID 686979; also: potency is read from the fitted curve at half-maximal effect; % is scaled to controls: 0 for no effect and ±100 for the full control effect; nearly all actives have a fitted effect of over 55% in size
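Chicken DT40 Tdp1-/- cells stably complemented with human TDP1 were seeded at 400 cells/well in medium containing 20 nM camptothecin, exposed to pin-transferred compounds, and grown at 37 °C for at least 48 hr. Viability was read as ATP luminescence.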
IL1B secr inh – inhibitors of inflammasome signaling (IL-1 beta secretion); THP-1 LPS/ATP IL-1B secretion, AlphaLISA, 16 h; active compounds read low; activity change, % at 57.5 µM; hit rate 4.7% among 360,000; AID 743279; in the data active = activity change below about -50%; inconclusive = mostly about -30% to -49%; also: % is scaled to controls: 0 for no effect and ±100 for the full control effect
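THP-1 cells pretreated 1 hr with compounds (up to 57.5 uM final), then stimulated with LPS (250 ng/mL final) plus ATP (1.25 mM final); secreted IL-1B measured by AlphaLISA after 16 hr, decreased signal indicating inhibition.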
HepG2 viability – counter-screen for TGF-b inhibitors: cytotoxicity in HepG2 cells; HepG2 CAGA-GFP viability, ATP luminescence, 18 h; Potency, µM (titrated, usually from 46.1 µM), for inactives: at the highest dose activity change, negative = cytotoxicity, actives largely listed as cytotoxic; hit rate 0.76% among 410,000; also: potency is read from the fitted curve at half-maximal effect
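CellTiter-Glo luminescence gave cytotoxicity after 18 hours at 37 degrees C. The cells were HepG2 CAGA-GFP in 1% FBS DMEM, stimulated with 500 pg/mL TGF-beta after compound addition. %Activity was normalised to no-cell wells (complete cell-killing) and DMSO (no toxicity), and curves were fitted and classified.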
* marks the source's active call; other numbers are inactive results; [ ] = remark or other dose. Unless noted, calls follow the shape of the dose curve; as a rule, active = well fitted curve in the direction sought with a large enough effect; inconclusive = small, poorly fitted or top-dose-only effect, or another doubt; inactive = no such curve, though single readings can be large; an effect the other way counts as inactive or inconclusive.

`COc1ccc(NC(=O)C2(C)Cc3c(-c4ccc(NC(C)=O)cc4)ccnc3O2)cc1OC` (stereo not given) gave TGFb SMAD3 inh 4%, DT40 TDP1 no CPT 13µM*, DT40 TDP1 CPT inconclusive, IL1B secr inh -25 and HepG2 viability 1%.
For COCCCN1CN(Cc2ccccc2)CNC1=S the results were TGFb SMAD3 inh 3%, DT40 TDP1 no CPT -7%, TDP1 inh 1%, DT40 TDP1 CPT inconclusive, IL1B secr inh 20 and HepG2 viability -27%.
Screening CCOc1ccc(NC(=O)c2ccccn2)cc1 returned TGFb SMAD3 inh inconclusive, DT40 TDP1 no CPT 13µM*, TDP1 inh 2%, DT40 TDP1 CPT -45%, IL1B secr inh -4 and HepG2 viability -68%.
Screening CCSc1ccc(C(=O)Nc2ccc(Br)cn2)cc1[N+](=O)[O-] returned TGFb SMAD3 inh 2%, DT40 TDP1 no CPT inconclusive, TDP1 inh -3%, DT40 TDP1 CPT -9%, IL1B secr inh -28 and HepG2 viability -8%.
Fc1cccc(Cc2c(-c3cccc(Br)c3)nc3ccc(Br)cn23)c1 was read as TGFb SMAD3 inh inconclusive, DT40 TDP1 no CPT inconclusive, DT40 TDP1 CPT -29%, IL1B secr inh 35 and HepG2 viability -26%.
`CCOC(=O)C1=C(CSc2nccn2C)NC(=O)NC1c1cc(C)ccc1C` (stereo not given) gave TGFb SMAD3 inh 11%, DT40 TDP1 no CPT -13%, TDP1 inh 4%, DT40 TDP1 CPT -8%, IL1B secr inh 2 and HepG2 viability -51%.
Cc1ccc(CNC(=O)CSc2nc3c(sc4ccccc43)c(=O)n2CCCN2CCCC2)cc1 was read as TGFb SMAD3 inh 0%, DT40 TDP1 no CPT inconclusive, TDP1 inh 5%, DT40 TDP1 CPT 23µM*, IL1B secr inh -90* and HepG2 viability -12%.
`CCOc1ccc(S(=O)(=O)N2CCC(N3CCN(Cc4ccc(C)cc4)C(=O)C3=O)CC2)cc1` gave TGFb SMAD3 inh -8%, DT40 TDP1 no CPT -13%, TDP1 inh 0%, DT40 TDP1 CPT -18% and HepG2 viability 1%.
CCc1nc2c(OCCC3CCCCC3)cccn2c1N(C)C(=O)c1cccs1 was read as TGFb SMAD3 inh -92%, DT40 TDP1 no CPT 21µM*, DT40 TDP1 CPT 29µM*, IL1B secr inh -54* and HepG2 viability -95%.
`CCCN1C(=O)/C(=C/c2ccc(N3CCCC3)c(C)c2)NC1=S` gave TGFb SMAD3 inh 110%, DT40 TDP1 no CPT 21µM*, TDP1 inh 4%, DT40 TDP1 CPT 16µM*, IL1B secr inh -25 and HepG2 viability 0%.
Cn1c(SCC(=O)NC2(C#N)CCCCC2)nnc1-c1cccnc1 was read as TGFb SMAD3 inh 15%, DT40 TDP1 no CPT -14%, TDP1 inh 2%[56.1 µM], DT40 TDP1 CPT -6%, IL1B secr inh 14 and HepG2 viability 1%.
Screening Cc1ccc(S(=O)(=O)Nc2ccccc2N2CCCCC2)cc1 returned TGFb SMAD3 inh inconclusive, DT40 TDP1 no CPT 16µM*, TDP1 inh -13%, DT40 TDP1 CPT inconclusive, IL1B secr inh 54 and HepG2 viability -20%.
N#Cc1nc(COc2cccc(Cl)c2)oc1N1CCN(c2ccccc2)CC1 was read as TGFb SMAD3 inh -22%, DT40 TDP1 no CPT inconclusive, TDP1 inh 8%, DT40 TDP1 CPT inconclusive, IL1B secr inh -20 and HepG2 viability -23%.
For COc1ccc(NC(=O)c2cc3ccccc3oc2=O)cc1 the results were TGFb SMAD3 inh -4%, DT40 TDP1 no CPT inconclusive, DT40 TDP1 CPT -20%, IL1B secr inh 9 and HepG2 viability 10%.
Screening O=C(CS(=O)(=O)c1ccccc1)Nc1nc(-c2ccc(F)cc2)cs1 returned TGFb SMAD3 inh inconclusive, DT40 TDP1 no CPT inconclusive, TDP1 inh 6%, DT40 TDP1 CPT inconclusive, IL1B secr inh -22 and HepG2 viability -23%.
`Cc1ccc(CNc2ccc3c(c2)OCO3)cc1` gave TGFb SMAD3 inh -1%, DT40 TDP1 no CPT 21µM*, TDP1 inh 3%, DT40 TDP1 CPT inconclusive, IL1B secr inh -93* and HepG2 viability 13µM*.
Screening COc1ccc(C2Nc3ccccc3C(=O)N2Cc2cccc(-c3ccccc3)c2)cc1COc1ccc(NC(C)=O)cc1 (stereo not given) returned TDP1 inh 1%.
For COCCN1CCc2nc(SCC(=O)Nc3ccc(C)c(Cl)c3)[nH]c(=O)c2C1 the results were TGFb SMAD3 inh -22%, DT40 TDP1 no CPT -29%, TDP1 inh 11%, DT40 TDP1 CPT 0% and HepG2 viability -26%.
Screening CC(C)c1ccc(C2(C)NC(=O)N(C(C)C(=O)Nc3ccc(N4CCOCC4)cc3)C2=O)cc1 (stereo not given) returned TGFb SMAD3 inh 17%, DT40 TDP1 no CPT 26µM*, TDP1 inh 4%, DT40 TDP1 CPT 15µM*, IL1B secr inh 7 and HepG2 viability 0%.
`COc1cccc(NC(=O)C(C)n2c(=O)cc(C(F)(F)F)c3c(C)nn(C)c32)c1` (stereo not given) gave TGFb SMAD3 inh -2%, DT40 TDP1 no CPT 18µM*, TDP1 inh 5%, DT40 TDP1 CPT 16µM* and HepG2 viability -1%.
Screening COCCn1c(SCC(=O)/C=C2\N(C)c3ccccc3C2(C)C)nnc1-c1ccncc1 returned TGFb SMAD3 inh -14%, DT40 TDP1 no CPT 23µM*, TDP1 inh 4%, DT40 TDP1 CPT 23µM*, IL1B secr inh inconclusive and HepG2 viability -20%.
CC1=C(c2ccc(C)cc2)S(=O)(=O)NC1=NCCCN1CCN(c2ccccc2F)CC1 was read as TGFb SMAD3 inh inconclusive, DT40 TDP1 no CPT 16µM*, TDP1 inh -6%, DT40 TDP1 CPT inconclusive and HepG2 viability -13%.
Screening C/C(=N\NC(=O)CSCc1ccccc1Cl)c1cc(O)ccc1O returned TGFb SMAD3 inh -18%, DT40 TDP1 no CPT 5.2µM*, TDP1 inh 10%, DT40 TDP1 CPT 6.5µM*, IL1B secr inh 40 and HepG2 viability -29%.
For COc1ccc(C2c3ccc(O)cc3Oc3ncn(Cc4ccco4)c(=N)c32)cc1OC (stereo not given) the results were TGFb SMAD3 inh -6%, DT40 TDP1 no CPT inconclusive, TDP1 inh 3%, DT40 TDP1 CPT inconclusive, IL1B secr inh inconclusive and HepG2 viability -15%.
Screening CCCCNC(=O)C1CCC(CNS(=O)(=O)c2ccc(C)cc2)CC1 (stereo not given) returned TGFb SMAD3 inh -2%, DT40 TDP1 no CPT -15%, TDP1 inh 2%, DT40 TDP1 CPT -2%, IL1B secr inh 16 and HepG2 viability -23%.
Screening Cc1nc(N2CCN(C(=O)c3cnccn3)CC2)c2c3c(sc2n1)CC(C(C)(C)C)CC3 (stereo not given) returned TGFb SMAD3 inh -6%, DT40 TDP1 no CPT -26%, DT40 TDP1 CPT 0%, IL1B secr inh 13 and HepG2 viability -3%.
